KB-V1 cytotox: qHTS assay for MDR1-selective chemotherapeutics: Primary screen using the drug-selected MDR subline cells KB-V1. KB-V1 MDR cells viability, CellTiter-Glo, 72 h. Potency, µM (highest dose often 46.1 µM), most hits filed as cytotoxic. hit rate 3.4% among 400,000; note: potency is the fitted concentration of half-maximal effect; % is set by controls: 0 for no effect and ±100 for the full control effect; nearly all actives have a fitted effect of over 60% in size
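KB-V1, DMEM (no phenol red) + 10% FBS; cpd pin-transferred, titration series; 72 h, 37 degrees C; CellTiter-Glo, luminescence. Data normalized, curve-fit.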
MCF10A rerep: A quantitative high throughput screen for small molecules that induce DNA re-replication in MCF 10a normal breast cells. Potency, µM (doses to about 46.1 µM), for inactives: at the top dose activity, positive = re-replication, actives largely listed as activators. hit rate 2.9% among 350,000. MCF 10A DNA re-replication, Hoechst nuclear intensity, 48 h; note: potency is the fitted concentration of half-maximal effect; % of control where 0% means no effect; nearly all actives have a fitted effect of over 50% in size
KB-3-1 tox: qHTS assay for MDR1-selective chemotherapeutics: Primary screen using the parental adenocarcinoma cell KB-3-1. KB-3-1 viability, CellTiter-Glo ATP luminescence, 72 h. Potency, µM (series often up to 46.1 µM), most hits filed as cytotoxic. hit rate 1.4% among 400,000; note: potency is the fitted concentration of half-maximal effect; % is set by controls: 0 for no effect and ±100 for the full control effect; nearly all actives have a fitted effect of over 60% in size
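Cytotoxicity in the drug-sensitive parental line KB-3-1 was scored as loss of CellTiter-Glo luminescence following 72 h incubation with compound. Values come from curve fitting of normalized concentration-response data.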
KCNH2 3.1 inh: qHTS for Inhibitors of KCHN2 3.1: Mutant qHTS | Potassium voltage-gated channel subfamily H member 2, brain isoform KCNH2 3.1 (human) | U2OS KCNH2 3.1, thallium flux FluxOr; active compounds read low | activity change, % (tested at about 1.8 µM) | hit rate 0.95% among 340,000 | AID 720553, 2013;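 active = maximum activity change below -70%; inconclusive = maximum activity change from -70% to -50%; inactive = maximum activity change above -50%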;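 note: thallium influx rate constant from kinetic fluorescence after stimulation buffer; % is set by controls: 0 for no effect and ±100 for the full control effect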
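Kinetic fluorescence (2 min after stimulation buffer) measures Tl+ influx through KCNH2 3.1 expressed by viral transduction in U2OS cells; the rate constant is normalized against DMSO controls serving as positive and negative references.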
SW480 rerep: A quantitative high throughput screen for small molecules that induce DNA re-replication in SW480 colon adenocarcinoma cells | hit rate 1.8% among 340,000 | Potency, µM (titrated, usually from 46.1 µM), without a hit: at the highest dose re-replication activation, actives largely listed as activators | SW480 DNA re-replication, Hoechst DNA content imaging, 48 h; note: potency is the fitted concentration of half-maximal effect; % of control where 0% means no effect; nearly all actives have a fitted effect of over 55% in size
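Image-based DNA-content assay: after two days of treatment, nuclei were labelled with the DNA dye Hoechst and imaged, and hits were compounds raising the count of nuclei showing high fluorescence intensity.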
hERG WT inh: qHTS for Inhibitors of KCHN2 3.1: Wildtype qHTS; U2OS, BacMam KCNH2, thallium flux FluxOr; active compounds read low; activity change, % at 1.84 µM; AID 720551, 2013; Voltage-gated inwardly rectifying potassium channel KCNH2 (Homo sapiens), Q12809; hit rate 0.37% among 340,000;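 active = maximum activity change below -70%; inconclusive = maximum activity change between -70% and -50%; inactive = maximum activity change above -50%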; note: % is set by controls: 0 for no effect and ±100 for the full control effect
Target sequence (Q12809 whole entry, looked up): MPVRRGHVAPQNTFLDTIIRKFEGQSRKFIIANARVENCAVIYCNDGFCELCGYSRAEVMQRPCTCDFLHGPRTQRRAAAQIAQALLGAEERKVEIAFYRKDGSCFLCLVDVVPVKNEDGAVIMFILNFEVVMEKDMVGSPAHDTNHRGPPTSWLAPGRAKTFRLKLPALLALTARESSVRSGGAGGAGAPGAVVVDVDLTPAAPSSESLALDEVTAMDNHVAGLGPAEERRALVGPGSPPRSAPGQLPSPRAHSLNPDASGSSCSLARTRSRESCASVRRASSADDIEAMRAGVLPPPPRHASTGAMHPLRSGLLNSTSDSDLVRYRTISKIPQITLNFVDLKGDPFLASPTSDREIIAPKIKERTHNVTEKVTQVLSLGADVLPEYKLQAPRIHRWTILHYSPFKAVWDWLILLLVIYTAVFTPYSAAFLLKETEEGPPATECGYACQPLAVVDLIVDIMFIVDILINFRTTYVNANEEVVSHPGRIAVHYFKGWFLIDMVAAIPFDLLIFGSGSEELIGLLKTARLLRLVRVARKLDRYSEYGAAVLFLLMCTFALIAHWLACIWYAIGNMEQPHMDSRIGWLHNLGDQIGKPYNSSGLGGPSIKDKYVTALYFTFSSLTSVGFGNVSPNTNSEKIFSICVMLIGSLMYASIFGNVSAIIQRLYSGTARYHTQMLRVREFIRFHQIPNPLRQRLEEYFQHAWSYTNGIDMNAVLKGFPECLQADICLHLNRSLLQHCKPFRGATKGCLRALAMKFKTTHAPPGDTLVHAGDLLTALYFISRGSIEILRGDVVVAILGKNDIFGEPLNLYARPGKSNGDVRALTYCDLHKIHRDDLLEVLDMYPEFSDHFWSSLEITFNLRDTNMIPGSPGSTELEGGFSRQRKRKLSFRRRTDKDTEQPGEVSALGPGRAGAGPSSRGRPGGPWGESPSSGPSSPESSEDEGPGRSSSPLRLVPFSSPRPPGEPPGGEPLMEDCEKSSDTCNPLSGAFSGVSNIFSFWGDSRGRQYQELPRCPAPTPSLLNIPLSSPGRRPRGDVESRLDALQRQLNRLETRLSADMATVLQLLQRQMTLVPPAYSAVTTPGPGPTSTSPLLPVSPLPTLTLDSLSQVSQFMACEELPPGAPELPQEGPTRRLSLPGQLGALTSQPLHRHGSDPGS
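U2OS cells were transduced with wild-type KCNH2 virus (2.03 x 10^8 / mL) for 4 h at room temperature, then cultured overnight at 37 C. Thallium flux was read with FluxOr dye. Rate constants were normalized to DMSO controls.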
* = called active by the depositor. This is a sample that favours compounds with a hit; in the whole collection about 7.6% have one here. Unless noted, calls come from the whole dose curve; as a rule, active = well fitted curve in the direction sought with a large enough effect; inconclusive = small, poorly fitted or top-dose-only effect, or another doubt; inactive = no such curve, though single readings can be large; an effect the other way counts as inactive or inconclusive.

How did O=C(CC1Sc2ccccc2NC1=O)Nc1ccccc1[N+](=O)[O-] (centres undefined) do in these assays?
KB-V1 cytotox: 16.4µM*; MCF10A rerep: 9.2%; KB-3-1 tox: inactive; KCNH2 3.1 inh: -5.9; SW480 rerep: 4.6%; hERG WT inh: 3.1

How did NC(=S)n1[nH]c(-c2ccc([N+](=O)[O-])cc2)c(N=Nc2ccccc2[N+](=O)[O-])c1=O do in these assays?
KB-V1 cytotox: inactive; MCF10A rerep: -2.1%; KB-3-1 tox: inactive; KCNH2 3.1 inh: -3.9; SW480 rerep: -10.0%; hERG WT inh: -4.4

Results for Cc1ccc(Nc2cc(C)nc(-c3ccccc3)n2)cc1 ?
KB-V1 cytotox: inactive; MCF10A rerep: 10.2%; KB-3-1 tox: inconclusive; KCNH2 3.1 inh: -77.2*; SW480 rerep: 4.0%; hERG WT inh: 21.8

What do the screens show for `CN1CCN(C2Cc3ccccc3Sc3ccc(Cl)cc32)CC1` (centres undefined)?
KB-V1 cytotox: inconclusive; MCF10A rerep: inconclusive; KB-3-1 tox: inactive; KCNH2 3.1 inh: inconclusive; hERG WT inh: 11.4

Results for CC(OC(=O)c1cc(Br)ccc1O)C(=O)Nc1ccc(S(=O)(=O)N2CCCC2)cc1 (centres undefined) ?
KB-V1 cytotox: 23.1µM*; MCF10A rerep: inconclusive; KB-3-1 tox: inconclusive; KCNH2 3.1 inh: -90.9*; SW480 rerep: inconclusive; hERG WT inh: -2.8

What do the screens show for `O=C(NCc1ccccc1)[C@]1(C(F)(F)F)C[C@H](CCc2ccccc2)CCCO1`?
KB-V1 cytotox: inactive; MCF10A rerep: 1.84µM*; KB-3-1 tox: inactive; KCNH2 3.1 inh: 5.3; SW480 rerep: -4.3%; hERG WT inh: -0.6

What do the screens show for `CCOC(=O)C1(CCc2ccccc2)CCN(Cc2cc(OC)c(OC)cc2OC)CC1`?
KB-V1 cytotox: inactive; MCF10A rerep: inconclusive; KB-3-1 tox: inconclusive; KCNH2 3.1 inh: -98.6*; SW480 rerep: -7.8%; hERG WT inh: -11.4

What do the screens show for `O=C(CSc1nc2ccsc2c(=O)n1Cc1ccc(C(=O)O)cc1)NCc1ccco1`?
KB-V1 cytotox: inactive; MCF10A rerep: 0.5%; KB-3-1 tox: inactive; KCNH2 3.1 inh: -22.2; SW480 rerep: 0.2%; hERG WT inh: 8.0

What do the screens show for `Cc1ccc(C)c(N2CCN(C(=O)COc3cc(=O)n(C)c4ccccc34)CC2)c1`?
KB-V1 cytotox: inactive; MCF10A rerep: inconclusive; KB-3-1 tox: inactive; KCNH2 3.1 inh: -9.6; SW480 rerep: -0.9%; hERG WT inh: 14.9

What do the screens show for `C=CCc1ccccc1Oc1cc(OC)nc(N)n1`?
KB-V1 cytotox: inactive; MCF10A rerep: 3.3%; KB-3-1 tox: inactive; KCNH2 3.1 inh: 4.9; SW480 rerep: -6.0%; hERG WT inh: -4.4

How did COc1cccc(NC(=O)Nc2nnc(Cc3ccccc3F)s2)c1 do in these assays?
KB-V1 cytotox: inconclusive; MCF10A rerep: 14.6µM*; KB-3-1 tox: inactive; KCNH2 3.1 inh: -2.5; SW480 rerep: 5.3%; hERG WT inh: -4.4

How did CCOc1cc(CNS(=O)(=O)c2ccc3c(c2)CC(=O)N3C)cc(OCC)c1OCC do in these assays?
KB-V1 cytotox: inactive; MCF10A rerep: 12.2%; KB-3-1 tox: inactive; KCNH2 3.1 inh: 12.8; SW480 rerep: inconclusive; hERG WT inh: -9.8

Results for Cc1ccc(C(=O)CCC(=O)N2CCN(C(=O)c3ccco3)CC2)cc1 ?
KB-V1 cytotox: inconclusive; MCF10A rerep: 3.1%; KB-3-1 tox: inactive; KCNH2 3.1 inh: -18.4; SW480 rerep: -1.6%; hERG WT inh: -0.3

How did Cn1c(SCC(=O)C(C)(C)C)nnc1-c1ccc(F)cc1 do in these assays?
KB-V1 cytotox: inactive; MCF10A rerep: 14.0%; KB-3-1 tox: inactive; KCNH2 3.1 inh: 2.7; SW480 rerep: 1.8%; hERG WT inh: 16.3

What do the screens show for `Cc1ccc(S(=O)(=O)c2c(N)n(/N=C/c3ccco3)c3nc4ccccc4nc23)cc1`?
KB-V1 cytotox: inactive; MCF10A rerep: inconclusive; KB-3-1 tox: inactive; KCNH2 3.1 inh: 1.4; SW480 rerep: -6.7%; hERG WT inh: 6.0

Results for COc1ccc(OC)c(NC(=O)COC(=O)c2c3c(nc4ccccc24)CCCC3)c1 ?
KB-V1 cytotox: 25.9µM*; MCF10A rerep: inconclusive; KB-3-1 tox: 25.9µM*; KCNH2 3.1 inh: -25.0; SW480 rerep: 1.2%; hERG WT inh: 9.3

How did CCc1ccc(-c2cc(C)no2)cc1S(=O)(=O)N1CCN(c2ccc(F)cc2)CC1 do in these assays?
KB-V1 cytotox: 11.6µM*; MCF10A rerep: 22.7%; KB-3-1 tox: inconclusive; KCNH2 3.1 inh: -41.2; SW480 rerep: inconclusive; hERG WT inh: -1.1

What do the screens show for `COc1ccc(-n2nc([N+](=O)[O-])c(=NCc3cccnc3)n2O)cc1`?
KB-V1 cytotox: 20.6µM*; MCF10A rerep: -5.7%; KB-3-1 tox: inactive; KCNH2 3.1 inh: 10.6; SW480 rerep: -6.5%; hERG WT inh: -2.6

What do the screens show for `COc1cc2c(cc1OC)CN(C(=O)c1ccc(Cl)c(S(=O)(=O)N3CCCC3)c1)CC2`?
KB-V1 cytotox: 20.6µM*; MCF10A rerep: inconclusive; KB-3-1 tox: inactive; KCNH2 3.1 inh: 9.9; SW480 rerep: -12.0%; hERG WT inh: 5.1

How did COc1ccc(C(=O)N[C@H](C(=O)NCc2cccs2)C(C)C)cc1 do in these assays?
KB-V1 cytotox: inactive; MCF10A rerep: inconclusive; KB-3-1 tox: inactive; KCNH2 3.1 inh: -18.6; SW480 rerep: -2.9%; hERG WT inh: 50.9

What do the screens show for `COc1ccccc1C1CC(c2ccco2)=NN1c1ccccc1` (centres undefined)?
KB-V1 cytotox: inactive; MCF10A rerep: inconclusive; KB-3-1 tox: inactive; KCNH2 3.1 inh: -7.2; SW480 rerep: inconclusive; hERG WT inh: 47.1

Results for Cc1nc(NC2=NCN(Cc3cccnc3)CN2)nc2ccccc12 ?
KB-V1 cytotox: inactive; MCF10A rerep: 7.8%; KB-3-1 tox: inactive; KCNH2 3.1 inh: -6.0; SW480 rerep: -4.3%; hERG WT inh: 1.7

How did COC(=O)C1=C(C)N(CCc2ccccc2)C(=O)C1(NS(=O)(=O)c1ccc(NC(C)=O)cc1)C(F)(F)F (centres undefined) do in these assays?
KB-V1 cytotox: inactive; MCF10A rerep: 14.6µM*; KB-3-1 tox: inactive; KCNH2 3.1 inh: -1.3; SW480 rerep: 3.26µM*; hERG WT inh: -3.1

Results for NCCN ?
MCF10A rerep: 4.6%; SW480 rerep: 1.4%

Results for OCc1ccccc1OCCCN1CCC(Cc2ccccc2)CC1 ?
KB-V1 cytotox: inactive; MCF10A rerep: 4.8%; KB-3-1 tox: inactive; KCNH2 3.1 inh: -89.6*; SW480 rerep: -13.3%; hERG WT inh: -3.1

Screening data: PubChem BioAssay, National Center for Advancing Translational Sciences (NCATS)
